Source: PubChem BioAssay (ICCB-Longwood Screening Facility, Harvard Medical School)
VACV E9 pol inh: blocks vaccinia virus processive DNA synthesis | normalized absorbance, % (test concentration not listed) | in vitro processive DNA synthesis, absorbance read-out; hits give low values | AID 493162 | hit rate 0.94% among 46,000; in the data active means normalized absorbance mostly below about 85%, no sharp cut-off; inactive means mostly above about 86%
A number is an active result; i = inactive. Shown is part of a subset that was picked to be rich in hits.

SMILES | VACV E9 pol inh
CN(C(=O)COC(=O)C1(c2ccccc2F)CCCC1)c1ccccc1 | i
Cc1cc(C)nc(NC(N)=NCCc2c[nH]c3ccccc23)n1 | 85
CCN(CC)CCNc1ccc(CO)c2sc3ccccc3c(=O)c12 | 59.8
Cc1ccc(S(=O)(=O)N2CC3C=CC2C3)cc1 (stereo not drawn) | i
Nc1nccc(-c2ccc(Oc3ccc(Cl)cc3)cc2Cl)n1 | 76.4
CCOc1ccc(NC(=S)N(Cc2cn(CC)c3ccccc23)C(C)C)cc1 | i
Cc1cccc(NC(=O)N2CCC(CN3CCc4ccccc4C3)CC2)c1 | i
c1ccc2cc(CNCCc3ccc4c(c3)OCO4)ccc2c1 | i
Cc1ccc2c(c1)-c1onc(C(=O)N3CCC(C)CC3)c1CO2 | i
CNC(=O)COc1ccccc1O | i
O=C(NCCCN1CCCC1)c1csc2c1CCCCC2 | i
CC[C@@]1(O)C[C@H](OC2CC(N(C)C)C(OC3CC(O)C(OC4CCC(=O)C(C)O4)C(C)O3)C(C)O2)c2c(cc3c(c2O)C(=O)c2c(O)cccc2C3=O)[C@H]1C(=O)OC (stereo partly drawn) | 38
CC(Nc1ccccc1)C(=O)Nc1cc(C(F)(F)F)ccc1Cl (stereo not drawn) | i
Cc1cc2nc(-c3ccc(Cl)nc3)[nH]c2cc1C | i
COC(CNC(=O)c1cc2c(C)nc3ccccc3c2o1)OC | i
CC(C)(C)C(=O)CSc1nc2ccccc2c(=O)[nH]1 | i
COc1ccc(/C=C2\C(=O)N(C)c3ccccc32)cc1O | i
C/C(=N\N)c1ccc2ccccc2c1 | 83
O=C(/C=C/c1ccco1)/C=C/c1ccco1 | 8.6
COc1cc2cc(=O)[nH]c(C)c2cc1OC | i
S=CC1=C2NCCCN2C2CCCCC12 (stereo not drawn) | i
CCOC(=O)CNC1=NCc2ccccc21 | i
CCN(CC)C(=O)c1sc2nc3c(cc2c1N)C(=O)CC(C)(C)C3 | i
Cc1ccc2c(c1)c1nc3ccccc3nc1n2CC(=O)O | i
Oc1ccc(Cl)cc1 | i
SMILES | VACV E9 pol inh
CN(C)C(=O)n1nc2c3c(cccc31)C(=O)c1ccccc1-2 | i
CC(C)N1CCN(C(=O)c2ccco2)CC1 | i
COc1ccccc1NC(=S)N1CCCCC1CO (stereo not drawn) | i
CC(=O)Nc1ccc(NC(=O)CCC(=O)c2ccccc2)cc1 | i
CN1C(=O)NC(c2ccc(O)cc2)C2=C1CN(CCO)C2=O (stereo not drawn) | i
COc1ccc2c(c1OC)C(=O)OC2[C@H]1c2c(cc3c(c2OC)OCO3)CCN1C (stereo partly drawn) | i
CC(C)CC1NC(=O)N(C)C1=O (stereo not drawn) | i
CN1/C(=C/C=C/c2oc3ccccc3[n+]2C)Oc2ccccc21 | 89.0
CCOC(=O)c1cnc2c(ccc3ccccc32)c1NCCOC(=O)C(C)(C)C | i
CN(C)c1ccc(/C=C2\CSC(=S)NC2=O)cc1 | i
Cc1ccc(-[n+]2cc(Cl)on2)cc1 | i
C[C@@]1(CO)[C@H](O)CC[C@@]2(C)[C@H]1CC[C@H]1C[C@@H]3C[C@@]12CC[C@]3(O)CO | 15
COc1ccccc1NCC(O)COc1ccc(Cl)cc1Cl (stereo not drawn) | i
CC1CCCCN1c1nc(-c2ccccc2O)nc2ccccc12 (stereo not drawn) | i
COc1ccc(-c2ccnc(SCc3ccc(Cl)cc3Cl)n2)cc1 | i
O=C(CNC(=O)OCc1ccccc1)ON1C(=O)CCC1=O | i
Cc1cc(N)c2ccccc2[n+]1CCCCCCCCCC[n+]1c(C)cc(N)c2ccccc21 | 34.7
Cc1ccc(CNc2ccc3c(c2)ncn3C2CCCCC2)cc1 | i
O=C(O)COc1ccc2c(c1)oc(=O)c1ccccc12 | 89.9
CCCNC(=O)c1ccc2ccccc2c1 | i
O=C(Nc1nnc(-c2ccc(Cl)cc2)o1)c1ccc2ncsc2c1 | i
Cc1ccc(S(=O)(=O)NCC(O)Cn2c3ccccc3c3ccccc32)cc1 (stereo not drawn) | i
Cn1cc(-c2ccccc2C(=O)O)c(=O)c2ccccc21 | i
O=C(CC(c1ccc(Cl)cc1)C1CCCCC1=O)c1ccc(Br)cc1 (stereo not drawn) | i
O=C1CSC(=S)N1/N=C/c1cccnc1 | i
SMILES | VACV E9 pol inh
Clc1ccc(-c2nc(-c3ccccn3)no2)c(Cl)c1 | i
O=C(O)CNS(=O)(=O)/C=C/c1ccccc1 | i
CCC(=O)Nc1nc2c(C)c(C)ccc2s1 | i
Cc1cccc(N(C(=O)c2ccccc2)C2=NCC(C)S2)c1 (stereo not drawn) | i
O=C(O)c1ccccc1-c1c2cc(Br)c(=O)cc-2oc2[c]([Hg])c(O)c(Br)cc12 | 18.4
CCn1c2ccccc2c2cc(CN3CCN(Cc4cccc(C)c4)CC3)ccc21 | i
O=C(NCc1cn2ccsc2n1)C(F)(F)F | i
[S-]c1n[n+]2c(-c3ccccc3)cc(-c3ccccc3)nc2s1 | i
CC(OC(=O)c1ccc(C#N)cc1)C(=O)Nc1cccc(C(F)(F)F)c1 (stereo not drawn) | i
CO[C@@]1(NC(=O)C(C(=O)O)c2ccc(O)cc2)C(=O)N2C(C(=O)O)=C(CSc3nnnn3C)CO[C@@H]21 (stereo partly drawn) | 8.0
COC(=O)C(NC(=O)Nc1ccccc1)C(C)C (stereo not drawn) | i
CS(=O)(=O)c1cccc(Cl)n1 | i
COc1ccccc1CNC(=O)Cc1noc2ccccc12 | i
O=C(/C=C/C(=O)c1ccc2ccccc2c1)c1ccccc1 | i
Cc1ccc(-c2csc3ncnc(SCCC(=O)O)c23)cc1 | i
O=C(O)c1c(CNCc2cccnc2)c2ccccc2n1Cc1ccccc1 | i
COc1ccc(Nc2cc(C(=O)NCCc3ccccc3)c3ccccc3n2)cc1 | i
Cc1cccc(CN2CCN(C(=O)CC(C)C)CC2)c1 | 59.3
O=C(O)CCCC(=O)c1ccccc1 | i
O=C(O)COc1ccc2c(-c3ccccc3)cc(=O)oc2c1 | i
CCOC(=O)c1cnc2c(ccc3ccccc32)c1NC1CC(C)(C)NC(C)(C)C1 | 58
CCN(CC)Cn1nc2c3c(cccc3c1=O)-c1ccccc1-2 | 56.6
Cc1ccc(C(=O)OC2CCCN(C)C2)s1 (stereo not drawn) | i
CCOC(=O)c1cnn(-c2ccc(C(C)C)cc2)c1C1CCN(C(=O)OC(C)(C)C)CC1 | i
Cc1ccc(C(N)=S)c(=O)[nH]1 | i
SMILES | VACV E9 pol inh
CCc1ccc(C2/C(=C(/O)c3ccc4c(c3)CC(C)O4)C(=O)C(=O)N2CCOC)cc1 (stereo not drawn) | i
COc1ccc2nc(/C(N)=N/O)sc2c1 | i
O=C(O)CCc1c(-c2ccccc2)cc2ccccn12 | i
COc1ccc2c(C)cc(SCC#N)nc2c1 | 83.7
COC(CN(C)C(=O)c1cc2c(C)nc3ccccc3c2o1)OC | i
CCOc1ccccc1C1C(C#N)=C(SCc2ccccc2)NC(=O)C1C#N (stereo not drawn) | i
Cc1cc(S(=O)(=O)N2CC=C(c3ccccc3)CC2)c(C(F)(F)F)o1 | i
O=C1NC(=O)C(Cc2ccc(C(=O)O)cc2)S1 (stereo not drawn) | i
Cc1ccc(CC2SC(=O)NC2=O)cc1Cl (stereo not drawn) | i
Clc1ccc2oc(-c3ccccc3)cc(=NCC3CCCO3)c2c1 (stereo not drawn) | 59.3
CCOc1ccc(-n2ccnc2SCC(=O)Nc2ccc(Cl)cc2)cc1 | i
O=S1(=O)CCC(N=Cc2ccc(-c3cccc(C(F)(F)F)c3)o2)C1 (stereo not drawn) | i
CC(=C\c1ccccc1)/C=C1/SC(=O)NC1=O | i
C=CCOc1cc(C)nc(N2CCOCC2)n1 | i
O=C(COC(=O)C1CCC1)c1cc2ccccc2o1 | i
Cc1nn(C)c(C)c1NC(=O)/C=C/c1ccco1 | i
